This passage reports Potency and activity change, negative = cytotoxicity results from PubChem BioAssay (Tox21).

Results filed as inconclusive are left out. Entries that show only a call come without a potency. A number with no mark means an inactive call. Calls of active or inactive are those of the source. Calls follow the shape of the full dose curve.

A short description of this assay: p53 small molecule agonists, cell-based qHTS assay: qHTS cell viability counter screen (AID 1963581). Also: nearly all actives have a fitted effect of over 45% in size. The note with it: p53RE-bla HCT-116 viability, ATP luminescence, 16 h; series mostly up to 66 µM. The text has this: National Center for Advancing Translational Sciences [NCATS]
Division of Preclinical Innovation [DPI]
U.S. Environmental Protection Agency [EPA]
National Institutes of Environmental Health Sciences [NIEHS]
National Toxicology Program [NTP]
U.S. Food and Drug Administration [FDA]
p53, a tumor suppressor protein, is activated following cellular insult, including DNA damage and other cellular stresses. The activation of p53 regulates cell fate by inducing DNA repair, cell cycle arrest, apoptosis, or cellular senescence. The activation of p53, therefore, is a good indicator of DNA damage and other cellular stresses. The CellSensor p53RE-bla HCT-116 cell line (Invitrogen) contains a stably integrated beta-lactamase reporter gene under control of the p53 response elements. The activation of the reporter gene under culture conditions can be detected by fluorescence intensity. This cell line was used to screen the Tox21 compound library in a 1536-well plate format and to identify agonists that activate the p53 signaling pathway. The cytotoxicity of the Tox21 compound library against the p53 RE-bla HCT-116 cell line was tested in parallel by measuring the intra cellular ATP content in the same wells.
Tox21 Assay Protocol Summary:
The p53RE-bla cells were dispensed at 4,000 cells/5 ul/well in 1536-well black wall/clear bottom plates using a Multidrop dispenser. After the assay plates were incubated at a 37 C/5% CO2 incubator for 5 hours, 23 nL of compounds dissolved in DMSO, positive controls or DMSO only was transferred to the assay plate by a pin tool. The plates were incubated at 37 C for 16 hours. After 1 uL of LiveBLAzerTM B/G FRET substrate was added using a Flying Reagent Dispenser, the plates were incubated at room temperature for 2 hours, and fluorescence intensity was measured by an Envision plate reader. For cell viability readout that measures cytotoxicity, 4 ul/well of CellTiter-Glo reagent was added into the assay plates using a Flying Reagent Dispenser. After 30 min incubation at room temperature, the luminescence intensity in the plates was measured using a ViewLux plate reader.
As for `CCCCC/C(=C\c1ccccc1)CO`, the Potency result is “inactive”. With `O=C(O)[C@H](O)c1ccccc1`, the Potency result was “inactive”. For the molecule `CC[C@@H]([C@H](C)O)n1ncn(-c2ccc(N3CCN(c4ccc(OC[C@@H]5CO[C@@](Cn6cncn6)(c6ccc(F)cc6F)C5)cc4)CC3)cc2)c1=O`, the Potency entry is “inactive”. Still for that read-out and setting: the result for `Cc1cc(C)c(N)cc1C` reads “inactive”; that for `CO[Si](OC)(c1ccccc1)c1ccccc1`, “inactive”. As for `O=C(Cl)c1cccc([N+](=O)[O-])c1`, the Potency result was “inactive”. Consider `C#C[C@]1(O)CC[C@H]2[C@@H]3[C@H](C)CC4=C(CCC(=O)C4)[C@H]3CC[C@@]21C`, for which the Potency entry was “inactive”. With `O=C(O)CNC(=O)CNC(=O)CNC(=O)CSC(=O)c1ccccc1`, the Potency result is “inactive”. Turning to `C=C(C)CS(=O)(=O)O`, the Potency entry was “inactive”. Consider `Cc1cc2nc(N)sc2cc1C`, for which the Potency result is “inactive”. Turning to `Cc1cc(O)c2c(O)c3c(O)cccc3cc2c1`, the Potency entry is “inactive”. Same read-out and setting: the result for `CCCCNCC` reads “inactive”. With `Clc1ccc2cc3ccccc3cc2c1`, the Potency entry was “inactive”. On to `O=S(=O)(c1ccc(OCc2ccccc2)cc1)c1ccccc1O`, for which the Potency entry is “inactive”. On the same count and under the same terms, the entry for `C=C(C)C(=O)OCCCCCCCCCC` is “inactive”; for `CCCCCCCCCCCC(=O)OCC` it is “inactive”.

Regarding `C=Cc1ccc(O)c(OC)c1`, the Potency entry is “inactive”. As for `CCc1ccc2c(c1)C(=O)c1ccccc1C2=O`, the Potency result is “inactive”. `OCCOCC#CCOCCO`: the Potency entry was “inactive”. Still for that read-out and setting: the entry for `CC1(CN2CCC(n3c(=O)[nH]c4ccccc43)CC2)OCc2ccccc2-n2cccc21` (stereo not given) is “inactive”; for `O=C(Oc1cccc2cccnc12)c1ccccc1` it is “inactive”. Take `O=S1(=O)N=C(O)c2ccccc21`: the Potency entry was “inactive”. Still for that read-out and setting: the entry for `NC(=S)NC(N)=S` is “inactive”; for `CCn1nc(C)c2c1C(=O)NCC(c1ccc(O)cc1)=N2` it is “inactive”; for `c1ccc(C(O[C@@H]2CCCN(CCc3ccc4c(c3)OCO4)C2)c2ccccc2)cc1` it is “inactive”.

With `CC(=O)OCC(=O)[C@H]1CC[C@H]2[C@@H]3CCC4=CC(=O)CC[C@]4(C)[C@H]3CC[C@]12C`, the Potency result is “inactive”. On to `CC(=O)SCc1ccco1`, for which the Potency entry was “inactive”. `Nc1ccn(C2CO[C@H](CO)O2)c(=O)n1` (stereo not given in full): the Potency result was “inactive”.

Consider `Nc1ccc(N)c2c1C(=O)c1ccccc1C2=O`, for which the Potency entry was “inactive”. With `O=C(OC[C@H]1O[C@@H](OC(=O)c2cc(O)c(O)c(OC(=O)c3cc(O)c(O)c(O)c3)c2)[C@H](OC(=O)c2cc(O)c(O)c(OC(=O)c3cc(O)c(O)c(O)c3)c2)[C@@H](OC(=O)c2cc(O)c(O)c(OC(=O)c3cc(O)c(O)c(O)c3)c2)[C@@H]1OC(=O)c1cc(O)c(O)c(OC(=O)c2cc(O)c(O)c(O)c2)c1)c1cc(O)c(O)c(OC(=O)c2cc(O)c(O)c(O)c2)c1`, the activity change, negative = cytotoxicity is 16.3% [at 13.5 µM]. In the case of `C=C[Si](OC(C)=O)(OC(C)=O)OC(C)=O`, the Potency entry was “inactive”.

As for `CCCCCCC(C)Nc1ccc(Nc2ccccc2)cc1` (stereo not given), the Potency entry is “inactive”. Consider `O=C(Oc1ccccc1)c1ccc2ccccc2c1O`, for which the Potency result was “inactive”. With `C=Cc1ccc(C=C)cc1`, the Potency result is “inactive”. Same read-out and setting: the entry for `CSc1c(Cl)c(Cl)c(Cl)c(Cl)c1Cl` is “inactive”; for `O=c1c2ccccc2oc2ccccc12` it is “inactive”. Consider `C=CCOCC(O)CCl` (stereo not given), for which the Potency result is “inactive”. Turning to `C=C(C)C1CCC(C)(O)CC1` (stereo not given), the Potency entry was “inactive”. For the molecule `CCCCCC[C@@H](O)C/C=C\CCCCCCCC(=O)O`, the Potency result was “inactive”. In the case of `CC(C)N1C(=O)c2ccccc2C1=O`, the Potency result is “inactive”.
